Some test systems named below: NCI-H23 lung; NCI-H226 lung; NCI-H322M lung; HOP-62 NSCLC; NCI-H460 lung; HOP-92 NSCLC; NCI-H522 lung; A549/ATCC NSCLC; 786-0 renal; DU-145 prostate; K-562 leukemia; MALME-3M melanoma; MDA-MB-231 breast; RXF 393 renal; SF-268 CNS; SF-295 CNS; SF-539 CNS; UACC-257 melanoma; M14 melanoma; COLO 205 colon.
Common to all, as to assay: NCI-60 one-dose screen, 48 h (100 = growth as untreated, 0 = no growth, -100 = all killed)
Details in all cases: 10 µM unless noted

About 83,000 compounds went through this panel and 20% of them were active in at least one assay; those are over-represented in the sample as a whole.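 In brief: 96-well plates, 48 h treatment, single concentration, percent growth endpoint.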 A number with no mark means an inactive call. Activity calls are given as the source filed them. How the source made its calls: active means growth percent below 10; inactive means the rest.

In PubChem BioAssay (NCI) one finds growth data, which are given here for eight compounds.

As for `CCCOC(=O)N[C@H]1CCc2cc(OC)c(OC)c(OC)c2-c2ccc(SC)c(=O)cc21`, the growth in the assay on NCI-H23 lung is 35%; in the assay with NCI-H226 lung it was 13%; with NCI-H322M lung, 32.7%; in the assay on HOP-62 NSCLC it was 39.3%; in the assay on NCI-H460 lung it was 0.992% (active); in the assay on HOP-92 NSCLC, 34.9%. In addition, the growth in the assay on NCI-H522 lung was 21.5%; in the assay with A549/ATCC NSCLC, 22.6%; with 786-0 renal it was 24.1%; with DU-145 prostate, -18.3% (active); in the assay with K-562 leukemia it was 7.7% (active); in the assay with MALME-3M melanoma, 35.4%. Further, the growth in the assay on MDA-MB-231 breast is -8.18% (active); in the assay with RXF 393 renal, 19.5%; with SF-268 CNS, 22.6%; with SF-295 CNS, 17.3%; with SF-539 CNS it was -21.5% (active); with UACC-257 melanoma it was 71.8%. In the assay with M14 melanoma, the growth was 6.23% (active).

On to `C=C1C(=O)O[C@H]2[C@H]1CC/C(CNC(=O)C(C)c1ccc(CC(C)C)cc1)=C\CC[C@@]1(C)O[C@@H]21` (some centres not stated), for which the growth was 51.4% in the assay on NCI-H23 lung; 75.1% in the assay on NCI-H226 lung; 72.3% with NCI-H322M lung; 60% with HOP-62 NSCLC; 36.2% in the assay with NCI-H460 lung; -19.1% (active) in the assay with HOP-92 NSCLC. Also, the growth in the assay with NCI-H522 lung was 7.53% (active); in the assay with A549/ATCC NSCLC, 42.2%; with 786-0 renal it was -86% (active); in the assay with DU-145 prostate, 16.4%; with K-562 leukemia, -13.8% (active); in the assay with MALME-3M melanoma, -60.7% (active). For the same compound, the growth in the assay with MDA-MB-231 breast is -1.8% (active); in the assay on RXF 393 renal, -64.4% (active); with SF-268 CNS, 43.9%; in the assay on SF-295 CNS, 75.9%; in the assay on SF-539 CNS, -74.8% (active); with UACC-257 melanoma it was -11.4% (active). Moreover, the growth in the assay with M14 melanoma was -74.3% (active).

In the case of `Cc1c(C)c([N+](=O)[O-])c(C)c([N+](=O)[O-])c1C`, the growth with NCI-H23 lung was 116%; in the assay on NCI-H226 lung, 108%; in the assay with NCI-H322M lung it was 115%; in the assay with HOP-62 NSCLC it was 121%; in the assay on NCI-H460 lung it was 112%; with HOP-92 NSCLC, 79.2%. In addition, the growth is 77.2% in the assay on NCI-H522 lung; 98.2% in the assay on A549/ATCC NSCLC; 95.4% in the assay with 786-0 renal; 122% in the assay on COLO 205 colon; 104% in the assay with DU-145 prostate; 111% with MALME-3M melanoma. Moreover, the growth in the assay on MDA-MB-231 breast is 101%; in the assay with RXF 393 renal it was 108%; with SF-268 CNS, 106%; in the assay with SF-295 CNS it was 97.6%; with SF-539 CNS, 107%; with UACC-257 melanoma, 105%. Moreover, the growth in the assay with M14 melanoma was 108%.

In the case of `Cc1ccc(-c2nc3ccccn3c2/C=C2/C(=O)Nc3cc(Cl)ccc32)cc1`, the growth in the assay on NCI-H23 lung was 72.4%; with NCI-H226 lung, 94.5%; in the assay on NCI-H322M lung, 98%; with HOP-62 NSCLC, 83.7%; in the assay on NCI-H460 lung, 82.3%; in the assay on HOP-92 NSCLC, 110%. Besides, the growth was 68.7% in the assay with NCI-H522 lung; 90.6% with A549/ATCC NSCLC; 92.7% in the assay with 786-0 renal; 84% in the assay on COLO 205 colon; 65.5% in the assay with DU-145 prostate; 76.1% in the assay on MALME-3M melanoma. Also, the growth was 76% with MDA-MB-231 breast; 77.8% with RXF 393 renal; 63.3% with SF-268 CNS; 64.5% with SF-295 CNS; 79.7% with SF-539 CNS; 91.1% in the assay on UACC-257 melanoma. In addition, in the assay on M14 melanoma, the growth is 80.4%.

For the compound `O=C(c1nc2ccccc2[nH]1)C1C(c2ccc(Cl)cc2)C2CC3CCCC[C@H]3N2[C@@]12C(=O)Nc1cc(Cl)ccc12` (some centres not stated), the growth with NCI-H23 lung was 58.6%; in the assay on NCI-H226 lung, 58.8%; in the assay on NCI-H322M lung, 62.2%; in the assay with HOP-62 NSCLC, 68.7%; in the assay with NCI-H460 lung, 23.1%; with HOP-92 NSCLC it was 46.3%. Further, the growth in the assay on NCI-H522 lung is 56.4%; in the assay with A549/ATCC NSCLC, 35.2%; with 786-0 renal, 48.4%; in the assay with DU-145 prostate, 62.1%; with K-562 leukemia, 29%; in the assay on MALME-3M melanoma, 43.9%. The growth with MDA-MB-231 breast was 42.6%; with RXF 393 renal it was 35.7%; with SF-268 CNS it was 42.2%; with SF-295 CNS, 32.6%; in the assay with SF-539 CNS it was 60.6%; in the assay on UACC-257 melanoma, 45.7%. Also, the growth in the assay with M14 melanoma was 34.2%.

On to `c1ccc(-c2cn3c(ccc4ccccc43)n2)cc1`, for which the growth is 70.5% with NCI-H23 lung; 79% in the assay with NCI-H226 lung; 77.5% with NCI-H322M lung; 68.4% with HOP-62 NSCLC; 20.6% in the assay on NCI-H460 lung; 65.6% in the assay with HOP-92 NSCLC. Moreover, the growth in the assay on NCI-H522 lung was 44.5%; in the assay with A549/ATCC NSCLC it was 47.1%; with 786-0 renal, 81.7%; in the assay on DU-145 prostate, 87.8%; in the assay with K-562 leukemia it was 20.8%; in the assay on MALME-3M melanoma it was 80.7%. Further, the growth was 55.8% in the assay with MDA-MB-231 breast; 86% with RXF 393 renal; 74.7% with SF-268 CNS; 60.2% in the assay with SF-295 CNS; 62.6% in the assay with SF-539 CNS; 78.9% with UACC-257 melanoma. Also, in the assay on M14 melanoma, the growth was 32.2%.

As for `CCOC(=O)c1cc(C(=O)c2ccc(OC)c(OC)c2)n2c1ccc1ccccc12`, the growth in the assay on NCI-H23 lung is 86.2%; in the assay with NCI-H226 lung, 80.7%; with NCI-H322M lung, 101%; with HOP-62 NSCLC, 85%; in the assay with NCI-H460 lung it was 99.2%; in the assay on HOP-92 NSCLC it was 83.3%. Further, the growth in the assay on NCI-H522 lung was 86%; in the assay on A549/ATCC NSCLC it was 98.3%; in the assay on COLO 205 colon, 112%; with DU-145 prostate it was 109%; with K-562 leukemia, 86.8%; with MALME-3M melanoma, 93.8%. The growth is 66.9% with MDA-MB-231 breast; 95.7% in the assay with RXF 393 renal; 81% in the assay with SF-268 CNS; 96.9% with SF-295 CNS; 99.9% in the assay with SF-539 CNS; 107% in the assay on UACC-257 melanoma. In addition, in the assay on M14 melanoma, the growth was 102%.

On to `COc1ccc(CCn2cncc2-c2c[nH]c3ccccc23)cc1`, for which the growth is 82% in the assay on NCI-H23 lung; 81.3% with NCI-H226 lung; 92.8% in the assay with NCI-H322M lung; 72.8% with HOP-62 NSCLC; 92.5% in the assay on NCI-H460 lung; 60.7% in the assay with HOP-92 NSCLC. Further, the growth is 83.7% in the assay with NCI-H522 lung; 99.2% in the assay on A549/ATCC NSCLC; 96.9% in the assay with COLO 205 colon; 102% in the assay on DU-145 prostate; 87% in the assay with K-562 leukemia; 90.8% with MALME-3M melanoma. Also, the growth in the assay on MDA-MB-231 breast is 74.5%; in the assay on RXF 393 renal, 87.8%; with SF-268 CNS, 80.9%; in the assay on SF-295 CNS, 74.1%; with SF-539 CNS, 93.4%; with UACC-257 melanoma, 102%. In addition, in the assay on M14 melanoma, the growth was 92.6%.
